# Measured values as given in the supplement of paper PMC13380429.
# Columns and labels:
# [1] = system: Vero E6 infected with SARS-CoV-2; test: inhibition of SARS-CoV-2 cytopathic effect; higher = more antiviral protection, active = above 15; conditions: 48 h
# [2] = system: Vero E6 infected with SARS-CoV-2; test: morphology score (similarity to uninfected cells); higher = more like uninfected cells; conditions: 24 h
Compound,inhibition of SARS-CoV-2 cytopathic effect ([1]; 1 nM),inhibition of SARS-CoV-2 cytopathic effect ([1]; 8.33 nM),inhibition of SARS-CoV-2 cytopathic effect ([1]; 100 nM),inhibition of SARS-CoV-2 cytopathic effect ([1]; 833.33 nM),inhibition of SARS-CoV-2 cytopathic effect ([1]; 10000 nM),morphology score [2]
NC(=O)CN1Cc2ccccc2OC1=O [caroxazone],1.09% (inactive),-3.02% (inactive),-3.19% (inactive),-4.05% (inactive),-0.94% (inactive),–
CC[C@H](C)[C@H](NC(=O)[C@H](Cc1ccc(O)cc1)NC(=O)[C@@H](NC(=O)[C@H](CCCNC(=N)N)NC(=O)[C@@H](N)CC(=O)O)C(C)C)C(=O)N[C@@H](Cc1c[nH]cn1)C(=O)N1CCC[C@H]1C(=O)O,-1.39% (inactive),1.3% (inactive),0.18% (inactive),-0.77% (inactive),2.67% (inactive),–
CCOC(=O)C1=C(N)Oc2ccc(Br)cc2C1C(C#N)C(=O)OCC (stereo unspecified),-0.86% (inactive),0.28% (inactive),0.47% (inactive),0.895% (inactive),2.46% (inactive),–
CCOC(=O)[C@@]1(CCCCCCOc2ccc(Cl)cc2)CO1 [etomoxir],-0.23% (inactive),-0.29% (inactive),1.79% (inactive),2.79% (inactive),-4.51% (inactive),–
COc1cc2c(cc1O)C(CCc1ccc(Cl)cc1)N(C)CC2 (stereo unspecified),0.21% (inactive),2.27% (inactive),0.29% (inactive),0% (inactive),0.49% (inactive),–
COc1ccc(CNC(=O)c2sc3nc(C)cc(C)c3c2N)cc1,1.68% (inactive),2.93% (inactive),2.17% (inactive),2.96% (inactive),2.28% (inactive),–
O=C(O)[C@H](O)c1ccccc1 [mandelic-acid],-0.12% (inactive),3.41% (inactive),3.65% (inactive),2.65% (inactive),-2.37% (inactive),–
C[N+](C)(CCOc1ccccc1)Cc1ccccc1 [bephenium-hydroxynaphthoate],2.11% (inactive),0.87% (inactive),0.58% (inactive),0.22% (inactive),-0.72% (inactive),–
O=C(c1c(F)ccc(NS(=O)(=O)N2CC[C@@H](F)C2)c1F)c1c[nH]c2ncc(-c3cnc(C4CC4)nc3)cc12,3.26% (inactive),-1.73% (inactive),-2.71% (inactive),-1.89% (inactive),-5.07% (inactive),–
C[C@]12CC[C@H]3[C@@H](CCC4=CC(=O)CC[C@@]43C)[C@@H]1CC[C@@H]2O (10 µM),–,–,–,–,–,-0.0371
Nc1nc(NC[C@H]2CC[C@H](CNS(=O)(=O)c3cccc4ccccc34)CC2)nc2ccccc12,-0.54% (inactive),-0.03% (inactive),0.19% (inactive),-0.88% (inactive),29.5% (active),–
COc1cccc(C=NCCN=Cc2cccc(OC)c2[O-])c1[O-].[Cl-].[Mn+3],2.33% (inactive),1.86% (inactive),0.89% (inactive),1.11% (inactive),14.1% (inactive),–
COc1cccc(-c2cc(NCc3ccc4c(c3)OCO4)nc(N)n2)c1,0.39% (inactive),-1.05% (inactive),0.16% (inactive),-2.75% (inactive),-1.99% (inactive),–
O=C(O)C1=CCCN(CCON=C(c2ccccc2)c2ccccc2)C1,-1.65% (inactive),0.36% (inactive),0.96% (inactive),0.86% (inactive),2.06% (inactive),–
O=c1[nH]c([C@@H]2CCCN2)nc2c1oc1ccc(Cl)cc12,-0.27% (inactive),0.12% (inactive),1.61% (inactive),-0.54% (inactive),-2.54% (inactive),–
NC[C@H]1CC[C@H](C(=O)O)CC1 [tranexamic-acid],1.98% (inactive),1.51% (inactive),2.74% (inactive),0.85% (inactive),-0.32% (inactive),–
C(#Cc1nc2ncccc2nc1OCCN1CCCC1)c1ccccc1,-1.59% (inactive),-0.87% (inactive),-1.72% (inactive),7.05% (inactive),15.8% (active),–
CC(C)(C)N1CCC(c2ccccc2)(c2ccccc2)CC1 [budipine],0.7% (inactive),3.31% (inactive),2.48% (inactive),-0.28% (inactive),1.72% (inactive),–
NC(=O)NCCN1CCN(c2cccc(C(F)(F)F)c2)CC1 [fluprazine],1.46% (inactive),1.13% (inactive),-1.67% (inactive),-1.94% (inactive),-2.06% (inactive),–
CCCCC1C(=O)N(c2ccccc2)N(c2ccccc2)C1=O [phenylbutazone],-0.14% (inactive),0.89% (inactive),0.31% (inactive),0.4% (inactive),0.88% (inactive),–
CC(=O)SC[C@@H](Cc1ccccc1)C(=O)NCC(=O)OCc1ccccc1 (racemic) [racecadotril],1.48% (inactive),1.8% (inactive),0.82% (inactive),1.15% (inactive),-5.3% (inactive),–
